Source: PubChem BioAssay (several laboratories)
PfHsp40 yeast: rescue of yeast from PfHsp40 toxicity, primary screen, S. cerevisiae, ATP luminescence. 340,000 compounds, 0.68% hits. growth rescue, % at 12.5 µM. AID 504582, 2011. S. cerevisiae expressing PfHsp40, growth rescue; in the data active means growth rescue above about 28%, passing the limit was not always enough; inconclusive means no clear call, values can overlap the other calls;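 further: yeast W303a lacking pdr1 and pdr3 grown in galactose medium; growth measured after three days at 30 °C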
3CLpro inhibitor: SARS-CoV 3CLpro protease inhibitors, primary screen, biochemical, quenched FRET | Replicase polyprotein 1ab (Severe acute respiratory syndrome coronavirus), P0C6X7 | recombinant SARS-CoV 3CLpro, quenched FRET peptide cleavage | inhibition, % at 6 µM | 290,000 compounds, 0.14% hits; in the data active means inhibition above about 12%
Vc quorum ag: inducers of Vibrio cholerae quorum light production without autoinducers, primary screen, BH1578 luxS cqsA deficient, single point; V. cholerae BH1578 lux reporter, luminescence, 6 h; activation, % at 18.7 µM; 350,000 compounds, 0.16% hits; AID 588436, 2011; in the data active means activation mostly above about 9.7%, no sharp cut-off; inconclusive means no clear call, values can overlap the other calls; inactive means mostly below about 3.7%
PrP UTR inh: inhibition of PrP 5' UTR reporter expression; inhibition, % (no concentration beside the values); cell-based PrP 5' UTR mRNA reporter, plate reader; 340,000 compounds, 0.35% hits; AID 488862, 2010; in the data active means inhibition above about 52%; further: 0 = median of the neutral control wells
PriA SSB inh: inhibitors of Klebsiella pneumoniae PriA binding to SSB C-terminal tail, primary screen, biochemical, AlphaScreen; 430,000 compounds, 0.6% hits; PriA–SSB C-terminal tail interaction (Klebsiella pneumoniae); inhibition, % at 33 µM; AlphaScreen SSBct-PriA binding, biotinylated peptide; in the data active means inhibition mostly above about 37%, no sharp cut-off; inactive means mostly below about 20%;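 further: plate controls were negative control peptide for no effect and reference peptide for full effect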
PrPC surface inh: inhibitors of human cell surface prion protein PrPC, primary screen, cell-based, TR-FRET; inhibition, % at 13.8 µM; 370,000 compounds, 0.43% hits; Major prion protein (Homo sapiens), P04156; TR-FRET read-out; in the data active means inhibition above about 24%; further: 0% = median of the test wells and 100% = reference compound wells
* = called active by the depositor; i = inactive; ? = inconclusive; . = no result given. Shown are actives, neighbours in structure and some others; about 1.6% of the full set was active somewhere.

SMILES	PfHsp40 yeast	3CLpro inhibitor	Vc quorum ag	PrP UTR inh	PriA SSB inh	PrPC surface inh
CN(C)c1ccc(/C=N/NC(=O)CNC(=O)c2ccncc2)cc1	-1	1	i	-37	.	-3
CN(C)CCN1C(=O)C(O)=C(C(=O)c2cccs2)C1c1ccccc1 (configuration not stated)	.	.	.	.	-13	.
CCOC(=O)c1c(NC(=O)CN2C(=O)/C(=C/c3ccccc3Cl)SC2=S)sc(C)c1C	.	.	.	.	-13	.
CN1CCN(S(=O)(=O)c2ccc(N3CCN(c4ccc(O)cc4)CC3)c([N+](=O)[O-])c2)CC1	-2	.	i	-6	17	-36
N#Cc1c(N)sc(=S)c2c1CCCC2	1	-4	1	-26	65*	-5
CC(=NNc1ccc2ccccc2n1)c1ccccn1	.	.	.	.	.	10
COc1ccc2c(c1)C1=C(CC2)C(c2ccc(C)cc2)NC(=S)N1 (configuration not stated)	-1	2	-1	21	25	8
COc1ccccc1NC(=O)c1sc(=S)n(-c2cc(C)ccc2C)c1N	.	.	.	.	48*	.
CCOC(=O)N1CCN(C(=O)c2cc(-c3sc(C)nc3C)[nH]n2)CC1	.	.	.	.	0	.
CC1CN(C)CCN1CC1CCN(C(=O)Nc2cccs2)CC1 (configuration not stated)	.	.	.	.	-17	.
CCC(=O)NCCn1c(C)cc2ccccc21	0	-5	0	1	-15	.
Cc1ccc(C)c(NC(=S)Nc2ncccc2C)c1	1	2	0	-46	40*	10
O=C(Cc1noc2ccccc12)NCC#CCN1CCOCC1	.	.	.	.	-17	.
Clc1ccc2[nH]c(-c3ccccc3)cc2c1	65*	-3	i	-108	-41	14
Cn1c(=O)c2c(SCC(=O)NCc3ccco3)nc(C3CCCC3)nc2n(C)c1=O	.	.	.	.	-18	.
N=c1c2c(-c3ccccc3)c(-c3ccccc3)n(Cc3ccco3)c2ncn1CCCN1CCOCC1	0	-2	i	2	5	-21
CCN(CC)c1ccc2cc3ccc(N)cc3[n+](-c3ccccc3)c2c1	.	.	.	.	117*	.
CCCN1CCCc2cc(CCNC(=O)c3ccc(OC)cc3)ccc21	.	.	.	.	74*	.
COc1cc(Cl)c(C)cc1NC(=O)CSC1=C(C#N)[C@H](c2ccccc2F)CC(=O)N1	.	.	.	.	6	.
Cc1c(C2(O)CCCCC2)[nH]c2ccc(C(F)(F)F)cc12	287*	.	i	-16	2	15
CC1Oc2ccccc2N(CC(=O)Nc2nc(-c3ccccn3)cs2)C1=O (configuration not stated)	.	.	.	.	58*	.
CC(C)c1ccc(NC(=O)Nc2c[nH]c3ccccc23)cc1	.	.	.	.	39*	.
O=C(NCc1ccccc1)c1csc(Nc2ccccc2)n1	.	.	.	.	-8	.
CCCCC(=O)NCCS(=O)(=O)N1CCN(c2ccc(F)cc2)CC1	.	.	.	.	-24	.
CCC(=O)Oc1ccc2c(C)c(Cl)c(=O)oc2c1	1	-3	0	-13	12	4
SMILES	PfHsp40 yeast	3CLpro inhibitor	Vc quorum ag	PrP UTR inh	PriA SSB inh	PrPC surface inh
COc1cc([N+](=O)[O-])cc(/C=N/NC(=O)c2cncc(Br)c2)c1O	780*	-1	i	.	.	5
COc1cnc(-c2ccccn2)nc1Oc1ccc(F)cc1	.	.	.	.	109*	.
COC(=O)c1ccc(C(=O)NCC(c2ccsc2)N(C)C)cc1 (configuration not stated)	.	.	.	.	0	.
Cc1cc(CNC(=O)Nc2ccc3c(c2)OCO3)c(C)o1	.	.	.	.	39*	.
COc1ccc2sc(N(CCCN3CCOCC3)C(=O)c3cccc([N+](=O)[O-])c3)nc2c1	.	.	.	.	47*	.
COc1ccc(Cl)cc1NC(=O)N1CCC(Oc2ccc(C#N)cn2)CC1	.	.	.	.	2	.
Cc1ccc(NC(=O)c2ccc(-n3cccn3)c([N+](=O)[O-])c2)cc1	3	-3	i	-8	5	-16
CCCS(=O)(=O)N1CCc2ccc(NC(=O)c3cccc4ccccc34)cc2C1	.	.	.	.	1	.
